Screens: PubChem, several laboratories
NF-kB neuron act = raises NF-kB expression in human neuronal cells. fold change at 12.5 µM. AID 1239. 190,000 tested, 1.6% active. NF-kB reporter expression; stronger effect = higher value; in the data active = fold change above about 3.3
Hsp70 act = Hsp70 transcriptional activation, primary screen; HeLa Hsp70 promoter luciferase reporter, luminescence; scaled: vehicle 0, proteasome-inhibitor control 100%; activation, % at 10 µM; 200,000 tested, 0.04% active; AID 1203;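 active = activation above the mean across all tested compounds plus 3 SD, cutoff set per campaign, cut at about 5.5% in these data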;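 note: 100% = MG132 at 30 µM as the positive control and 0% = DMSO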
Wee1 degr inh = inhibitors of human Wee1 degradation. 220,000 tested, 1.2% active. reporter increase, % at 5 µM. HeLa Luc-Wee1K328M stability, luciferase luminescence; 100% = proteasome inhibitor MG132 effect;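 active = activation above the mean of all tested compounds plus 3 SD, set per screening run, cut at about 8.8% in these data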;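 note: cells exposed to compound for 20 h before luminescence read; 0% = DMSO alone and 100% = MG132 at 30 µM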
Target sequence (P30291 whole entry K328M): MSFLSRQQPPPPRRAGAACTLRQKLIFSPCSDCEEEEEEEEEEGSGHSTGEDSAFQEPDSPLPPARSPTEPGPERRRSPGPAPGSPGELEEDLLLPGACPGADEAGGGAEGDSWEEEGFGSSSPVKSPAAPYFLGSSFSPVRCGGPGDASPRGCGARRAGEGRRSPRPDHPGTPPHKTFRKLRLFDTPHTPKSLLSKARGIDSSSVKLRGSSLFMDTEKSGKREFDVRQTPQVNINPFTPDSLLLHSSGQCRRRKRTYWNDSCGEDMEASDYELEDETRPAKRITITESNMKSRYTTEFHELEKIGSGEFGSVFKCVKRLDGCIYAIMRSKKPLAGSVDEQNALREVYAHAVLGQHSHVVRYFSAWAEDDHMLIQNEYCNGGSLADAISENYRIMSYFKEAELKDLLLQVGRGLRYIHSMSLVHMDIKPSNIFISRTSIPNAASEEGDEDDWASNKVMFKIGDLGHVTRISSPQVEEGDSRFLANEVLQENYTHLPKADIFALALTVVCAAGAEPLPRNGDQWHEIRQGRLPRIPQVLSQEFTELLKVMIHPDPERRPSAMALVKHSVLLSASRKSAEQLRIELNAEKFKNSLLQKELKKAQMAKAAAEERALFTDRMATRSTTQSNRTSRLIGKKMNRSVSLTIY
APP 5'UTR act = activates APP 5'UTR luciferase reporter; SH-SY5Y APP 5'UTR luciferase reporter, luminescence; zero percent = DMSO vehicle wells; activation, % at 2 µM; 190,000 tested, 1% active; AID 1276;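 active = activation above a set limit, based on mean plus 3 SD of controls, cut at about 140% in these data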
APP 5UTR inh = APP translation inhibition. SH-SY5Y APP 5'UTR-luciferase reporter, luminescence. inhibition, % at 2 µM. 190,000 tested, 0.82% active. AID 1285;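 active = inhibition above a set limit, derived from the sample mean plus 3 SD, cut at about 45% in these data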
STAT1 activator = increases IFN-gamma driven STAT1 reporter signal; NIH 3T3 STAT1-luciferase reporter, luminescence; 100% = IFN-gamma alone, no compound; activation (% of control), % at 5.5 µM; 200,000 tested, 2.6% active; AID 932;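 active = activation above the screen-wide mean activation plus 3 SD, cut at about 130% in these data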;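 note: raw ratio to IFN-gamma control signal so 100% means no change and 0% no light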
* marks the source's active call; other numbers are inactive results; / = not tested or not shown. An excerpt weighted towards active compounds, which were near 4.8% of everything screened.

SMILES	NF-kB neuron act	Hsp70 act	Wee1 degr inh	APP 5'UTR act	APP 5UTR inh	STAT1 activator
COc1ccc2c(CC(=O)Nc3ncc(C)s3)coc2c1	1.17	0.3	3.7	89.0	-89.0	140.9*
CN(c1ccccc1)S(=O)(=O)c1ccc(Cl)c(C(=O)OCC(=O)NC2CCS(=O)(=O)C2)c1 (configuration not stated)	1.08	0.2	-1.6	-3.3	3.3	93.5
CC1CCC(NC(=O)c2ccc3nc[nH]c3c2)CC1 (configuration not stated)	2.04	-0.1	1.7	50.4	-50.4	128.6*
CCN1C(=O)/C(=C/C=C2/CCCN2C)OC1=S	1.66	-0.3	3.2	29.2	-29.2	116.5
Oc1c(-c2cc(-c3ccco3)[nH]n2)ccc2ccccc12	8.72*	0.5	5.2	132.8	-132.8	116.6
O=C(CN1CCCc2ccccc21)NC(=O)NC1CCCCC1	1.04	-0.1	9.2*	14.4	-14.4	95.9
CCOC(=O)CSc1nnc(CSc2nc(C)cc(C)n2)n1Cc1ccco1	1.01	-0.1	-0.3	-10.8	10.8	98.9
O=C(O)c1ccc(-c2nc(-c3ccc(Cl)cc3Cl)cs2)cc1	2.06	0.8	3.4	122.3	-122.3	137.1*
CCn1c(C)nc2cc(C(=O)N/N=C(\C)c3ccccc3O)ccc21	1.39	0.0	0.4	56.5	-56.5	136.9*
CCOc1ccccc1N(CC(=O)Nc1ccccc1C(=O)NCc1ccco1)S(C)(=O)=O	1.03	0.1	-1.9	/	-7.7	96.7
O=c1c2c(-c3cccs3)csc2ncn1/N=C/c1ccc(OC(F)F)cc1	0.65	0.7	-2.4	-1.7	1.7	106.4
Cc1ccc(NC(=O)C2C3CC4OC(=O)C2C4C3)cc1Cl (configuration not stated)	1.07	-0.5	1.8	-14.4	14.4	95.4
CCc1nn(CC(=O)NCCN2CCN(C)CC2)c(=O)c2cc3occc3n12	1.05	-0.4	-0.7	6.0	-6.0	101.9
COc1ccc(NC(=O)c2cn(CCC#N)nc2-c2cc3ccccc3o2)cc1	1.44	0.4	0.0	-45.6	45.6*	113.1
CCC(CC)N1CCN(CCc2ccccc2)C(CCO)C1 (configuration not stated)	1.01	-0.3	1.4	6.6	-6.6	95.1
Cc1nn(-c2ccc(F)cc2F)c2c1-c1nc(N3CCCC3)ncc1CC2	1.02	0.1	-4.7	7.4	-7.4	98.3
C=CCNc1nc(-c2ccc(OC)cc2OC)cs1	3.38*	0.3	5.1	49.7	-49.7	150.5*
Cc1cccc(Nc2ccccc2C(=O)OCC(=O)NCc2ccco2)c1C	0.84	-0.4	0.4	8.6	-8.6	103.2
COc1ccc(OCc2cc(-c3ccc(Cl)cc3)no2)cc1	1.11	-0.2	3.0	-6.3	6.3	104.6
CCc1cccc(Nc2cnn(C34C[C@@H]5C[C@@H](CC(CC(=O)O)(C5)C3)C4)c(=O)c2Cl)c1	1.16	0.0	0.7	3.2	-3.2	137.8*
O=C1C(Cl)=C(Nc2ccccc2)C(=O)c2ccccc21	1.54	-0.3	1.2	-95.7	95.7*	105.6
Cc1ccc(/C=N/NC(=O)c2ccoc2C)s1	2.28	-0.1	6.0	78.7	-78.7	139.2*
CC(C)N(Cc1ccccc1)C(=S)Nc1ccc(F)cc1	1.11	-0.1	-1.3	-1.1	1.1	96.4
CCOc1ccccc1NC(=O)Nc1cccc(NC(C)=O)c1	/	/	1.7	/	/	/
Cc1ccc(NC(=O)c2noc3c2CCc2ccccc2-3)cc1	2.65	0.1	-2.6	60.4	-60.4	130.9*
SMILES	NF-kB neuron act	Hsp70 act	Wee1 degr inh	APP 5'UTR act	APP 5UTR inh	STAT1 activator
Cc1ccccc1C(=O)N/N=C/c1ccsc1C	1.73	0.1	3.7	33.9	-33.9	132.7*
S=C(NCCc1ccccc1)Nc1ccccn1	1.63	-0.2	1.9	26.5	-26.5	132.8*
Cn1c(SCC(=O)Nc2sccc2C#N)nnc1-c1ccccc1	1.11	0.2	2.7	1.1	-1.1	100.1
O=C(Nc1cccc(Br)c1)c1cc2ccccc2o1	5.71*	0.2	5.1	158.4*	-158.4	141.8*
COc1cccc(OCCCCSc2ncccn2)c1	1.51	-0.1	3.4	3.2	-3.2	100.0
CCc1ccc(NC(=O)c2noc3c2CCc2ccccc2-3)cc1	1.99	-0.3	-2.7	1.3	-1.3	113.2
Cc1cc(C)cc(Oc2coc3cc(OC(=O)c4cccs4)ccc3c2=O)c1	1.04	-0.4	-3.4	15.5	-15.5	102.9
COC(=O)c1cc(Cl)c(NC(=O)c2ccc(C(C)(C)C)cc2)cc1OC	0.81	-0.2	-2.0	19.1	-19.1	99.6
Fc1ccccc1Cn1nnc(-c2ccc3c(c2)OCO3)n1	5.7*	0.5	2.9	166.5*	-166.5	136.5*
Cc1ccc(NC(=O)c2ccc3nc[nH]c3c2)c(O)c1	1.84	0.2	0.4	29.7	-29.7	111.5
Cc1ccccc1NC(=S)NCCc1ccccn1	0.99	0.0	-3.0	8.2	-8.2	103.8
CCN(CC)S(=O)(=O)c1ccc(N/N=C/c2ccc(O)cc2O)nc1	1.27	-0.5	4.2	-80.9	80.9*	93.2
Oc1c(CN2CCCCC2)cc(COCc2ccccc2)c2cccnc12	3.77*	-0.2	-3.4	-85.1	85.1*	99.7
O=C1CC(c2ccccc2)CC(O)=C1C=NCc1ccc(Cl)c(Cl)c1 (configuration not stated)	1.06	-0.3	-1.8	-9.5	9.5	103.8
CCOC(=O)c1ccc(N/C=C/C(=O)c2ccccc2)cc1	4.75*	0.0	-0.6	164.3*	-164.3	118.2
CCCCOc1ccc(C(=O)NCc2ccccn2)cc1	1.28	-0.1	0.8	/	47.5*	108.7
CCSc1nnc(NC(=O)c2ccc(Br)s2)s1	1.6	-0.4	-0.3	13.2	-13.2	100.2
CCc1nc(-c2ccc(C)nc2OC)no1	0.95	-0.3	-0.4	-16.6	16.6	103.0
O=C(O)Cn1c(O)c(C=Nc2ccccc2)sc1=S	1.14	0.1	-1.3	16.3	-16.3	101.7
Cc1ccsc1C(=O)Nc1ccc2c(c1)OCCO2	6.24*	-0.4	0.0	126.9	-126.9	124.8
Cc1cc(C)c2nncn2n1	/	/	-0.6	/	/	/
O=C(Nc1cc2c(cc1Cl)OCCO2)c1ccco1	2.12	0.0	-0.4	49.2	-49.3	128.2
N#C/C(=N\Nc1ccccc1F)C(=N)N1CCCCC1	3.98*	0.4	-0.1	87.9	-87.9	148.1*
O=C(CCS(=O)(=O)c1ccccc1)Nc1ccc2c(c1)OCO2	2.2	0.1	-1.1	-1.8	1.8	135.7*
Cc1nn(C)c(C)c1CN(C)S(=O)(=O)c1ccc(F)cc1	1.54	-0.1	1.3	-18.8	18.8	86.0
COC(=O)CCN(C(=O)c1ccc(C)c([N+](=O)[O-])c1)c1ccccn1	1.06	-0.3	10.0*	-2.7	2.7	101.5
CC(C)(C)CC(C)(C)N1CNC(=S)NC1	/	/	-1.5	/	/	/
Cc1cc(NC(=O)c2cc(-c3ccncc3)nc3c(C)cccc23)no1	1.01	0.3	7.4	-83.6	83.6*	107.5
